The panel holds about 83,000 compounds, 20% with a hit somewhere; the sample as a whole holds those more often.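 Cell lines were cultured in 96-well plates, exposed to a single compound concentration, and assessed for percent growth 48 hours later.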 Values without a mark were called inactive. Activity calls are given as the source filed them. The calls were made as follows: active = growth percent below 10; inactive = the rest.

The subject of the experiment is MDA-MB-468 breast. As to the kind of experiment: NCI-60 one-dose screen, 48 h (100 = growth as untreated, 0 = no growth, -100 = all killed). Particulars: 10 µM unless noted.
As to `COc1cc2oc(-c3cccc(NC(=O)c4cc(NC(=O)[C@H](C)N)ccc4Cl)c3)cc(=O)c2c(OC)c1OC`, the growth is 91.1%.

In the case of `COC(=O)c1c2c(c(C)[n+]([O-])c1C)C(=O)C=C(NCc1ccc(F)c(F)c1)C2=O`, the growth is -78.4% (active). On to `N/C(=N\C(N)=N\c1nc2ccccc2s1)c1cccc(Br)c1`, for which the growth is 90.6%. Take `Nc1cc(F)ccc1NC(=O)c1ccc(NC(=O)C/C=C/c2cccnc2)cc1`: the growth is 40.1%.

As to `O=C(CCc1nc2sc3c(c2c(=O)[nH]1)CCC3)NCc1cn(-c2ccccc2)nc1-c1ccccc1`, the growth was 83.6%. Then `CC1(c2ccccc2O)NN=C(/N=C/c2cccc([N+](=O)[O-])c2)N1C(Cc1c[nH]c2ccccc12)C(=O)O` (centres undefined), with 103%; and `Cc1ccc(/C=C(\C#N)c2cc3ccccc3n2C)cc1`, with 23.6%. Then `COC(=O)CC[C@@H](C)[C@H]1CC[C@H]2[C@@H]3CC[C@@H]4C[C@H](O)CC[C@]4(C)[C@H]3C[C@H](O)[C@]12C`, with 103%; and `COC(=O)/C=C1/SC(=Nc2ccc(C(F)(F)F)cc2)N(CCc2c[nH]c3ccc(O)cc23)C1=O`, with 8.44% (active); and `CC(C)OC1=C(Cl)C(=O)c2ccccc2C1=O`, with 69.1%. As for `Cn1c(-c2ccccc2)cc(=O)cc1-c1ccccc1`, the growth was 68.7%.

For the molecule `CCCCC1Nc2nc(SC)n(C)c(=O)c2CN(Cc2ccccc2)C1=O` (centres undefined), the growth was 101%. As to `CSc1nc(C)c([N+](=O)[O-])c(N)n1`, the growth was 106%. `C=CC(=O)Nc1cccc(Nc2nc(Nc3ccc(OCCOC(F)F)cc3)ncc2F)c1`: the growth is -27.9% (active).

Values taken from PubChem BioAssay (NCI).
